According to PubChem BioAssay (Tox21):
Results filed as inconclusive are left out. Activity calls are given as the source filed them. Unless noted, calls come from the whole dose curve.

How the values were obtained:
[1] = Nuclear factor erythroid 2-related factor 2/antioxidant responsive element (Nrf2/ARE) small molecule agonists: qHTS cell viability counter screen in human keratinocytes (AID 1919968; active = well fitted curve in the direction sought with a large enough effect in the repeat runs; an effect the other way counts as inactive or inconclusive; note: nearly all actives have a fitted effect of over 55% in size; note: potency is the fitted concentration of half-maximal effect)
Summary of the method: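 Fluorescence read-out from CellTiter-Fluor after 1 h at 37 C. Wells held HaCaT-derived ARE-luciferase reporter cells (1,500/well) treated 23 h with DMSO-dissolved compounds. Run in the same wells as the luciferase agonist read.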

[2] = Nuclear factor erythroid 2-related factor 2/antioxidant responsive element (Nrf2/ARE) small molecule agonists: luciferase reporter gene qHTS assay in human keratinocytes (AID 1919969); note: nearly all actives have a fitted effect of over 35% in size; note: potency is the fitted concentration of half-maximal effect
[3] = molecular target: KiSS-1 receptor (Homo sapiens) (UniProt Q969F8); experiment: Human kisspeptin (KISS1R) small molecule agonists, calcium flux assay in KISS1R-HEK293 cells (AID 1920064; active = well fitted curve in the direction sought with a large enough effect in the repeat runs; an effect the other way counts as inactive or inconclusive)
Summary of the method: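 Calcium flux read-out: kinetic fluorescence at Ex/Em=480/540, 1 s intervals over 3 min, after pin-tool compound addition to dye-loaded KISS1R-HEK293 cells. Fifteen concentrations, triplicates.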

[4] = p53 small molecule agonists, cell-based qHTS assay with human liver microsomes: qHTS cell viability counter screen (AID 1963579); note: nearly all actives have a fitted effect of over 45% in size; note: potency is the fitted concentration of half-maximal effect
Summary of the method: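 HLM-supplemented (0.5 mg/mL final) and NADPH-supplemented (0.5 mg/mL final) p53RE-bla cultures, 4,000 cells per well, were dosed with compounds in DMSO for 16 h at 37 C; luminescent ATP detection (CellTiter-Glo, 30 min, room temperature) quantified surviving cells.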

[5] = p53 small molecule agonists, cell-based qHTS assay: qHTS cell viability counter screen (AID 1963581); note: nearly all actives have a fitted effect of over 45% in size
Summary of the method: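 Cytotoxicity read-out: ATP-based luminescence (CellTiter-Glo, 30 min RT) measured in the same wells as the p53 reporter assay, HCT-116 p53RE-bla cells, 16 h compound exposure at 37 C.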

[6] = p53 small molecule agonists, cell-based qHTS assay (AID 1963582; active = well fitted activation curve with a large enough effect in the signal ratio in the repeat runs, not every such curve was filed as active; the % refers to the signal ratio)
Summary of the method: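 Fluorescence intensity read-out of a beta-lactamase reporter under a p53 response element. Cells were exposed to DMSO-dissolved compounds for 16 h at 37 C, then developed with FRET substrate for 2 h at RT.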

[7] = molecular target: 5-hydroxytryptamine receptor 2A (Homo sapiens) (UniProt P28223); experiment: 5-hydroxytryptamine receptor 2A (HTR2A) small molecule antagonists, cell-based qHTS assay (AID 1963586); note: nearly all actives have a fitted effect of over 45% in size; note: potency is the fitted concentration of half-maximal effect
Summary of the method: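 CHO cells stably expressing human HTR2A were plated for 18 h at 37 C, then loaded with calcium dye for 1 h. Compounds were preincubated 5 min at room temperature before DOI (4 nM solution) was added. Kinetic fluorescence was read for 3 min.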

[8] = molecular target: 5-hydroxytryptamine receptor 2A (Homo sapiens) (UniProt P28223); experiment: 5-hydroxytryptamine receptor 2A (HTR2A) small molecule agonists, cell-based qHTS assay (AID 1963587); note: nearly all actives have a fitted effect of over 30% in size; note: potency is the fitted concentration of half-maximal effect
Summary of the method: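 HTR2A-CHO cells, plated 18 h at 37 C/5% CO2, dye-loaded 1 h at 37 C; compounds in DMSO added by pin tool (agonist mode). Intracellular calcium flux read as kinetic fluorescence on FDSS over 2 min at 1 s intervals.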

[9] = molecular target: Muscarinic acetylcholine receptor M1 (Homo sapiens) (UniProt P11229); experiment: Cholinergic receptor muscarinic 1 (CHRM1) small molecule antagonists, cell-based qHTS assay (AID 1963588); note: nearly all actives have a fitted effect of over 40% in size; note: potency is the fitted concentration of half-maximal effect
Summary of the method: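 Compounds were tested at 15 concentrations in three independent runs. Dye-loaded CHRM1-CHO cells were exposed 5 min at room temperature before stimulation by acetylcholine added at 50nM. Intracellular calcium was read kinetically on FDSS for 3 min.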

[10] = molecular target: Muscarinic acetylcholine receptor M1 (Homo sapiens) (UniProt P11229); experiment: Cholinergic receptor muscarinic 1 (CHRM1) small molecule agonists, cell-based qHTS assay (AID 1963589); note: nearly all actives have a fitted effect of over 35% in size
Summary of the method: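 Calcium flux read-out: kinetic fluorescence at 1 sec intervals after pin-tool compound addition to dye-loaded CHRM1-CHO cells (human M1). Agonist mode; 15 concentrations tested in triplicate independent runs.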

[11] = cAMP Responsive Elements (CRE) small molecule agonists, cell-based qHTS assay (AID 1963590)
Summary of the method: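 Beta-lactamase reporter readout: LiveBLAzer B/G FRET substrate, 2 h at room temperature, added after 3 h compound treatment of CRE-bla HEK 293T cells at 37 C/5% CO2.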

[12] = molecular target: Beta-2 adrenergic receptor (Homo sapiens) (UniProt P07550); experiment: Adrenergic beta2 receptor (ADRB2) small molecule antagonists, cell-based qHTS assay (AID 1963592); note: series mostly up to about 92 µM; nearly all actives have a fitted effect of over 50% in size
Summary of the method: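 Assay format: CHO-ADRB2 cells, 18-20hr seeding at 37C/5% CO2, then compound plus 1nM isoproterenol agonist mix for 0.5hr RT. Homogeneous time-resolved fluorescence cAMP detection after 1hr, expressed as 665/615 nm ratio.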

[13] = molecular target: Beta-2 adrenergic receptor (Homo sapiens) (UniProt P07550); experiment: Adrenergic beta2 receptor (ADRB2) small molecule agonists, cell-based qHTS assay (AID 1963593); note: potency is the fitted concentration of half-maximal effect;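 for activation: CHO cells stably overexpressing human ADRB2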
Summary of the method: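 CHO cells stably over-expressing ADRB2 were plated overnight at 37C, then dosed with compounds plus a stimulation mix containing 100uM IBMX and 25uM Ro-20-1724 for 0.5hr at room temperature. cAMP was measured by HTRF competition, 1hr.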

[14] = molecular target: D(2) dopamine receptor (Homo sapiens) (UniProt P14416); experiment: Dopamine D2 receptor (DRD2) small molecule agonists, cell-based qHTS assay (AID 1963594); note: nearly all actives have a fitted effect of over 35% in size
Summary of the method: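 HEK293 cells stably expressing DRD2 were cultured 24 h at 37 C, then given Ro20-1724 (0.1 mM final) and compounds for 10 min at room temperature. NKH477 (200nM) was then added for 30 min. cAMP was read by HTRF.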

[15] = molecular target: D(2) dopamine receptor (Homo sapiens) (UniProt P14416); experiment: Dopamine D2 receptor (DRD2) small molecule antagonists, cell-based qHTS assay (AID 1963595; active = well fitted inhibition curve with a large enough effect in the signal ratio in the repeat runs, with a control signal flat; the % refers to the signal ratio)
Summary of the method: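 DRD2-HEK293; 0.1 mM Ro20-1724; cpd 10 min RT; NKH477 200 nM + quinpirole 12 nM, 30 min RT; HTRF cAMP (cAMP-d2/anti-cAMP cryptate), 665/620 nm ratio after 1 h.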

[16] = G protein-coupled receptor (GPCR) small molecule agonists, calcium flux assay: HEK293 wild type cell line counter screen (AID 1920065); note: potency is the fitted concentration of half-maximal effect
Summary of the method: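 Agonist mode; 18 h seeding at 37 C, 1 h dye load at 37 C; compounds pinned from DMSO, ATP as positive control; kinetic fluorescence 480/540 nm, 3 min, 1 s reads; 15 concentrations, triplicate.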

[17] = p53 small molecule agonists, cell-based qHTS assay with rat liver microsomes: qHTS cell viability counter screen (AID 1963580); note: nearly all actives have a fitted effect of over 45% in size
Summary of the method: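 Luminescent ATP readout (CellTiter-Glo, 30 min at room temperature) reports viability of p53RE-bla HCT-116 cells after 16 h at 37 C with test compounds under metabolic activation by rat liver microsomes and NADPH at 0.5 mg/mL final each.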

[18] = cAMP Responsive Elements (CRE) small molecule antagonists, cell-based qHTS assay (AID 1963591; active = well fitted inhibition curve with a large enough effect in the signal ratio in the repeat runs, not every such curve was filed as active; the % refers to the signal ratio)
Summary of the method: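 HEK293T CRE-bla; 18 h preincubation; compound pin-transfer; NKH477 0.25 uM final, 3 h, 37 C; LiveBLAzer FRET substrate 2 h RT.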

[19] = p53 small molecule agonists, cell-based qHTS assay with human liver microsomes (AID 1963577);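 note: p53 response element beta-lactamase reporter cells with liver microsomes plus NADPH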
Summary of the method: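 Reporter activation was measured by LiveBLAzer fluorescence intensity in p53RE-bla cells, which had been exposed to compounds for 16 h at 37 C alongside 0.5 mg/mL human liver microsomes and 0.5 mg/mL NADPH (final concentrations).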

[20] = p53 small molecule agonists, cell-based qHTS assay with rat liver microsomes (AID 1963578)
Summary of the method: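 Compound in DMSO added to p53RE-bla cells 5 h post-plating; rat microsomes/NADPH 0.5 mg/mL final; 16 h, 37 C; LiveBLAzer 2 h RT.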

Measured: Potency

Chain of KiSS-1 receptor (Homo sapiens) (Q969F8 whole entry, looked up): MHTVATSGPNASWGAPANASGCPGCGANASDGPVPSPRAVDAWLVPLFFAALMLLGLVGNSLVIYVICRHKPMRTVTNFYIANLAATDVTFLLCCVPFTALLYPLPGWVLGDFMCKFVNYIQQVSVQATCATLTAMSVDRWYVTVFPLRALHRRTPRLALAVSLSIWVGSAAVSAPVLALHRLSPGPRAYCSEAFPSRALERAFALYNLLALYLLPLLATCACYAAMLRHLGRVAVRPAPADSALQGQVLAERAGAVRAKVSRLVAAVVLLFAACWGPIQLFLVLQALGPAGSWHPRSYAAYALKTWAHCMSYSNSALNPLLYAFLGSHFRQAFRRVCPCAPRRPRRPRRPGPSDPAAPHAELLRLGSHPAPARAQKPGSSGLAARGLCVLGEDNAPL
Chain of 5-hydroxytryptamine receptor 2A (Homo sapiens) (P28223 whole entry, looked up): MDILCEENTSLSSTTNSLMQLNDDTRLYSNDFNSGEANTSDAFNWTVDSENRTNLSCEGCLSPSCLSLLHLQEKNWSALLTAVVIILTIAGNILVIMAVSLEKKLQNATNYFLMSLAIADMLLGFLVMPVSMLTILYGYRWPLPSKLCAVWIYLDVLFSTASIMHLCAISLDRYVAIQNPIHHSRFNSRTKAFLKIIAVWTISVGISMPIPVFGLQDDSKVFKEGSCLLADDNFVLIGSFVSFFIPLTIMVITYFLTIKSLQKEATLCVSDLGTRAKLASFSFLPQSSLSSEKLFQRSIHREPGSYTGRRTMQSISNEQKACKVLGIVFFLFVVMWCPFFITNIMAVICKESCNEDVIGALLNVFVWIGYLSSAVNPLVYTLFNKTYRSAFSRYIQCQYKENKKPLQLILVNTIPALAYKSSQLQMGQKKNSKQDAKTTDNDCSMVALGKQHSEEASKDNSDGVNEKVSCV
Chain of Beta-2 adrenergic receptor (Homo sapiens) (P07550 whole entry, looked up): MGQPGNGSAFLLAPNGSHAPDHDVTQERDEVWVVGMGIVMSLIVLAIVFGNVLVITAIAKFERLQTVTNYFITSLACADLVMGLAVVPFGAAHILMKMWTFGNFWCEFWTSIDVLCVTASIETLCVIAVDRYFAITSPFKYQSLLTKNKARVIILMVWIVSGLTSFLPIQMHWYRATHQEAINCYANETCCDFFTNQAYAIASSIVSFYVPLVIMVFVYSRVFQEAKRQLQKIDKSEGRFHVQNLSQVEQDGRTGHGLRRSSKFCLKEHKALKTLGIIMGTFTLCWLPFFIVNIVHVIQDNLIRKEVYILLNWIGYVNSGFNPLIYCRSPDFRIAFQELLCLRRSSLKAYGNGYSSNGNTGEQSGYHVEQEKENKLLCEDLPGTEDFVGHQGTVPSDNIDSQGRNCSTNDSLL
Chain of Muscarinic acetylcholine receptor M1 (Homo sapiens) (P11229 whole entry, looked up): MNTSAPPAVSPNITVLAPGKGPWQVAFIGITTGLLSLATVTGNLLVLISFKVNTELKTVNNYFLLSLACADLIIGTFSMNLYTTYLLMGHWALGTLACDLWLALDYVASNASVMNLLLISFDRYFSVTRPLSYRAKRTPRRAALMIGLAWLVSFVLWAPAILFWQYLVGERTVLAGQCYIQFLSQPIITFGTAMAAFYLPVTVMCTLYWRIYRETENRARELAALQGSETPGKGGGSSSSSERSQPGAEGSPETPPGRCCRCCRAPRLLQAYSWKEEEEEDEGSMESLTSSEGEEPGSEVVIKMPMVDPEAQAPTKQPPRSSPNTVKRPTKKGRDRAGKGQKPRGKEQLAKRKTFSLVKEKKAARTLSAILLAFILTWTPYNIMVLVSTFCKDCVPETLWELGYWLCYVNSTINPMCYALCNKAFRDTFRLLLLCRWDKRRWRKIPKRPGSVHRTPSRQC
Chain of D(2) dopamine receptor (Homo sapiens) (P14416 whole entry, looked up): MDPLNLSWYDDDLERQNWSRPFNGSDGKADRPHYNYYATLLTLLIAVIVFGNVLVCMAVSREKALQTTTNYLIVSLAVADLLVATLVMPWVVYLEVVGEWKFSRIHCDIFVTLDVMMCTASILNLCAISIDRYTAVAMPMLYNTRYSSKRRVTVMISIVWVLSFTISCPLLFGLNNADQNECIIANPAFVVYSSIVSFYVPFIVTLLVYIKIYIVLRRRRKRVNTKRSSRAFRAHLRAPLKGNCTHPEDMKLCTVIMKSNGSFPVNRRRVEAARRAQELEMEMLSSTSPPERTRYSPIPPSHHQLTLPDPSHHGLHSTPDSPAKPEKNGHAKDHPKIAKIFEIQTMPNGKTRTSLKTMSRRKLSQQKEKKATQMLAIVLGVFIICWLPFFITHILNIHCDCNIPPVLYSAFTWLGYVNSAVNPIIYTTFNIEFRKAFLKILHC

COC(=O)/C=C(\C)OP(=O)(OC)OC
active: [13] 17.2 µM
inactive: [1] | [2] | [3] | [4] | [5] | [6] | [7] | [8] | [9] | [10] | [11] | [12] | [14] | [15]

COc1nn(C(=O)NS(=O)(=O)c2ccccc2OC(F)(F)F)c(=O)n1C
inactive: [1] | [2] | [3] | [16] | [4] | [17] | [5] | [7] | [9] | [11] | [18] | [13] | [14] | [15]

Clc1cc(C(Cl)(Cl)Cl)cnc1Cl
inactive: [1] | [3] | [16] | [19] | [20] | [4] | [17] | [5] | [6] | [7] | [8] | [9] | [10] | [11] | [18] | [12] | [14] | [15]

N#CC(C#N)=NNc1cccc(Cl)c1
inactive: [19] | [20] | [6] | [7] | [8] | [9] | [10] | [12] | [14] | [15]
active: [1] 8.63 µM | [2] 7.7 µM | [16] 2.45 µM | [4] 5.13 µM

CCN(CC)CCc1c[nH]c2ccccc12
active: [7] 0.0221 µM | [8] 0.0091 µM
inactive: [1] | [2] | [16] | [19] | [20] | [4] | [17] | [6] | [9] | [10] | [11] | [18] | [13] | [14]

CCOC(=O)C(Cl)C(C)=O (configuration not stated)
inactive: [1] | [2] | [3] | [19] | [20] | [4] | [17] | [5] | [6] | [7] | [10] | [11] | [18] | [12] | [15]
active: [9] 4.26 µM

CN(C)CCc1c[nH]c2ccccc12
active: [2] 108 µM | [7] 0.0166 µM | [8] 0.0109 µM
inactive: [1] | [3] | [16] | [17] | [9] | [11] | [18] | [12] | [13] | [14] | [15]
